Reference: PubChem BioAssay AID602449 (Sanford-Burnham Center for Chemical Genomics, 2012)
Hit rate of the full screen: of about 360,000 compounds, about 5,000 (1.4%) were called active. This is one part of a sample in which actives are shown more often than they occur. Values without a mark were called inactive.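 The calls were made as follows: active = inhibition of 50% or more, scaled per plate between neutral and stimulator controls; inactive = the rest.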

Assay: blockers of Ca2+-induced mitochondrial swelling – biochemical, isolated mouse mitochondria, absorbance, primary screen (AID 602449);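 also: 0% = DMSO wells given calcium and 100% = 1 mM EGTA wells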
Details: 30 min, at 10 µM, active compounds read high
For COC(=O)CNC(c1ccccc1Cl)c1cc(Br)ccc1NC(=O)CCN1CCOCC1 (configuration not stated), the inhibition was -1%. Work on O=C(OC1CCOC1=O)c1cccc(S(=O)(=O)Nc2ccc(F)cc2)c1 (configuration not stated) yielded an inhibition of 2.8%. Work on O=S(=O)(Nc1ccc(O)c2ccccc12)c1ccc(OC(F)(F)F)cc1 yielded an inhibition of 34.9%. Compound Cc1cc(C)c(C#N)c(SCC(=O)N(CC(C)C)C2CCS(=O)(=O)C2)n1 (configuration not stated) has an inhibition of -1.7%. For O=S(=O)(c1ccccc1)N1CCC(c2ccccc2)CC1, the inhibition was 1.4%. In the case of COc1ccc(Br)cc1C(=O)Nc1cccc(C)c1C, the inhibition is reported as -1.2%. In the case of O=C(c1ccc(N2CCCC2=O)cc1)N1CCN(c2ccc(C(F)(F)F)cc2[N+](=O)[O-])CC1, the inhibition is reported as 74.9% (active). In the case of NC(=O)C1CCN(C(=O)c2ccc(C(F)(F)F)cc2)CC1, the inhibition is reported as -3.2%. Work on CCOC(=O)c1ccccc1NC(=O)CSc1nc2c(sc(=S)n2CC)c(=O)[nH]1 yielded an inhibition of 5.4%. With Cc1nc2c(-c3ccccc3)c(C)[nH]n2c(=O)c1Cl the inhibition was -1%. Cc1cccnc1NC(=O)Cn1c(=O)oc2ccccc21 showed an inhibition of -0.1%. Work on CCCCOC(=O)CCCc1ccc([N+](=O)[O-])cc1[N+](=O)[O-] yielded an inhibition of 1.5%. In the case of O=[N+]([O-])c1ccc(N/N=C/c2ccccc2)cc1, the inhibition is reported as 63.2% (active). For Cn1c(=O)c(C(=O)Nc2ncccn2)c(O)c2ccccc21, the inhibition was -1.3%. CN(CCc1ccccc1)C(=O)c1cccc(NC(=O)Cc2cccc(NC(=O)C3CCCN(C(=O)CCc4ccccc4)C3)c2)c1 (configuration not stated) gave an inhibition of -0.3%. O=C(CSc1nc2[nH]c(=O)[nH]c(=O)c2s1)Nc1cccc(F)c1 gave an inhibition of -0.6%. For O=C(OCc1nc2ccccc2[nH]1)C1CCCCC1, the inhibition was -0.1%. Work on CCC(=O)N1CCc2cc(S(=O)(=O)CCC(=O)N3CCN(c4ccccc4F)CC3)ccc21 yielded an inhibition of 0.5%. For Oc1c(Cl)cc(Cl)c(Cl)c1Cc1c(O)c(Cl)cc(Cl)c1Cl, the inhibition was 80.8% (active). Work on Cc1cc(C)cc(OCC(=O)NCc2cc(C)nc3ccccc23)c1 yielded an inhibition of 4.6%. Compound CC(Nc1ccccc1)c1cccnc1 (configuration not stated) has an inhibition of -1.4%. In the case of COc1ccc(NS(=O)(=O)c2cc(NC(=O)CC(=O)c3ccc([N+](=O)[O-])cc3)ccc2C)cc1, the inhibition is reported as 73% (active). In the case of CC/C(=N\NC(=S)NC(C)C)c1ccc(OC(F)F)cc1, the inhibition is reported as 1.8%. CCOC(=O)c1ccc(NC(=S)N2CCCC2)cc1 gave an inhibition of -9.2%. COc1ccc(C)cc1S(=O)(=O)N(CC(=O)Nc1cccc([N+](=O)[O-])c1)c1ccc(C)cc1 showed an inhibition of 0.7%. CCn1cc(CN2CCC(C(=O)Nc3cccc(-c4cccc(Cl)c4)c3)CC2)c(C)n1 showed an inhibition of 0.6%. With CCCN(C(=O)c1nc2nccc(C)n2n1)c1c(N)n(Cc2ccccc2)c(=O)[nH]c1=O the inhibition was -2.3%. For COc1ccccc1CNc1nc(Nc2ccccc2Cl)c2sccc2n1, the inhibition was 74.5% (active). Compound CCNS(=O)(=O)c1ccc(NC(=O)c2cncc(Br)c2)cc1 has an inhibition of -1.5%. With O=S(=O)(CCc1nc2ccccc2o1)c1ccc(Cl)cc1 the inhibition was -1.2%. In the case of COc1cccc(-c2cnc(OC(C)(C)C)nc2OC(C)(C)C)c1, the inhibition is reported as -0.3%. c1ccc2c(C[n+]3csc4ccccc43)cccc2c1 gave an inhibition of -1.7%. For O=C(c1ccc(F)cc1)c1c[nH]c(C(=O)NCc2cccnc2)c1, the inhibition was 0.8%. For COc1ccc(C(=O)NC2CCCc3c2cnn3-c2cccc(C)c2C)c(OC)n1 (configuration not stated), the inhibition was 71% (active). Brc1ccc(Nc2c3c(nc4ncnn24)CCC3)cc1 gave an inhibition of -4.1%. Work on CCc1nc2c(=O)[nH]cnc2o1 yielded an inhibition of -1.8%. For CC1=C(C(=O)N2CCOCC2)CC(CC(=O)NCCN2CCOCC2)C(=O)N1CCC1=CCCCC1 (configuration not stated), the inhibition was 5.2%. Work on COc1cccc(CNc2ncc(-c3ccccc3)n2C)c1 yielded an inhibition of 2%. Work on O=C(NNC(=O)c1cccc(S(=O)(=O)Nc2ccc(Cl)cc2)c1)c1ccc(=O)[nH]c1 yielded an inhibition of -1.3%. Cc1c(S(=O)(=O)NC(C)c2ccccc2)c(=O)n(C)c(=O)n1C (configuration not stated) showed an inhibition of 1.4%. For Cc1cccc(NC(=O)Nc2cccc(Oc3c(F)c(F)c(F)c(F)c3F)c2)c1, the inhibition was 93.2% (active). With Nc1ccc(OCC(O)C[n+]2ccc(CCS(=O)(=O)[O-])cc2)cc1 (configuration not stated) the inhibition was -2.1%. CC(C)(C)n1c(=O)[nH]c2c(c1=O)CCC2 gave an inhibition of -1.7%. Work on CCOC(=O)C1CCN(C(=O)Cc2c(C(=O)O)[nH]c3ccccc23)CC1 yielded an inhibition of 0.3%. In the case of O=C(CSc1nc(=O)n2ccccc2n1)Nc1ccc2c(c1)OCCO2, the inhibition is reported as -1.6%. OC(COc1ccc(CN2CCSCC2)cc1)CN1CCCCC1 (configuration not stated) showed an inhibition of 1.1%. In the case of Fc1ccc(N2N=C(c3cccs3)CC2c2ccco2)c(F)c1 (configuration not stated), the inhibition is reported as 57.7% (active). Cc1ccc(NC(=O)C(=O)NCC2CCN(C(=O)c3cccc([N+](=O)[O-])c3)CC2)cc1 gave an inhibition of -2.2%. Work on CCOC(=O)C1CSC(CC(=O)Nc2ccc(OCC)cc2)C(=O)N1 (configuration not stated) yielded an inhibition of 3.6%. In the case of Cc1ccc(-c2c[n+](=O)c3c(n2[O-])CCC3)cc1, the inhibition is reported as 0.3%. With CCCCN(C)C(=O)C1CCN(Cc2ccccn2)CC1 the inhibition was -1%. In the case of Cc1ccc2nnn(Cc3cccc(C(C)(C)C)c3O)c2c1, the inhibition is reported as 93.7% (active). With CCCC(C(=O)OCCN(CC)CC)(c1ccccc1)c1ccccc1 the inhibition was 85.7% (active). In the case of O=C(Nc1ccc(F)cc1)C1CCN(C(=O)c2ccc([N+](=O)[O-])cc2)CC1, the inhibition is reported as 0.6%. With CC(=O)c1c(C)[nH]c(C(=O)OCC(=O)Nc2sc3c(c2C#N)CCCC3)c1C the inhibition was 98.8% (active). Compound O=C(Cc1ccccc1)N1CCN(S(=O)(=O)c2ccc([N+](=O)[O-])cc2)CC1 has an inhibition of -3.8%. In the case of CCOC(=O)Nc1ccc2c(c1)N(C(=O)CCCl)c1ccccc1[S@]2=O, the inhibition is reported as -1.2%.
